Reference: the supplement of paper PMC11732987, “Enantioselective OTUD7B fragment discovery through chemoproteomics screening and high-throughput optimisation” (Communications Chemistry, 2025)

How the values were obtained:
Assay in all cases: log2 ratio of Biotin-Ahx-Ub-VS probe labelling (fragment/DMSO); higher = less target engagement (more negative = stronger competition), active = hit call of the paper (q ≤ 0.05, log2 ratio ≤ -1)
Settings in all cases: compound concentration: 200 uM; treatment time: 3 h
[1] = biological target: T1, ALG13 (UniProt Q9NP73)
T1 sequence (whole entry): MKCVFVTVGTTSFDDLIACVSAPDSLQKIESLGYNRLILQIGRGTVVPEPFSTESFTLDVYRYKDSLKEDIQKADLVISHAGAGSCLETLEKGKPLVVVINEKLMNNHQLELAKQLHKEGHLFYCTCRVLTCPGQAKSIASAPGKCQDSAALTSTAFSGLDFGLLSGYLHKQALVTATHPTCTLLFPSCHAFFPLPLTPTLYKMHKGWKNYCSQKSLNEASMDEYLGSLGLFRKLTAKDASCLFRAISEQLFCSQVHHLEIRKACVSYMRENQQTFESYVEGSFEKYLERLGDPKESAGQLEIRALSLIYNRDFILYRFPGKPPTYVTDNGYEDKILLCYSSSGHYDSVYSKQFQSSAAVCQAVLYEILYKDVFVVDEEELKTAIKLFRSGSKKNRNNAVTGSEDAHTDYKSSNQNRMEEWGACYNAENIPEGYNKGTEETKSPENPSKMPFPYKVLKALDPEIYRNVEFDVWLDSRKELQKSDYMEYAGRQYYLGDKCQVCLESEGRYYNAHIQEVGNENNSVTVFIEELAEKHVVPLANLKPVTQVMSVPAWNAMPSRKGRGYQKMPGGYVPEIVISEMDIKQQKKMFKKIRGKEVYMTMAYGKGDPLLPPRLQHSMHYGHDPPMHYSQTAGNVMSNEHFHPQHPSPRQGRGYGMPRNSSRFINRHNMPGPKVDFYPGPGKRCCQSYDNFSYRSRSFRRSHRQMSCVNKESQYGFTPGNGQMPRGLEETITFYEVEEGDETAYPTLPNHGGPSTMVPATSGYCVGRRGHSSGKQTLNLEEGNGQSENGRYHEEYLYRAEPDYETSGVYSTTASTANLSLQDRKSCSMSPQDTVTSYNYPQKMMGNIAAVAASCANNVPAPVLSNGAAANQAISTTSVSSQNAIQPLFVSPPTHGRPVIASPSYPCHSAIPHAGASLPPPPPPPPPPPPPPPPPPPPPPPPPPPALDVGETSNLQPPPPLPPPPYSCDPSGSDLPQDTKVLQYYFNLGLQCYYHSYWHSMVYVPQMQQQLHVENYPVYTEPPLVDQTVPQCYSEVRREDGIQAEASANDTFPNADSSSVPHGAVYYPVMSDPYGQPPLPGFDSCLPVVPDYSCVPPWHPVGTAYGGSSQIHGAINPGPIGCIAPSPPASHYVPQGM
Summary of the method: (§1)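 Fragment (200 µM) or vehicle was incubated for 3 h with triplicate HEK293T lysate samples of 495 µg, which were then treated with Biotin-Ahx-Ub-VS at 0.5 µM final for 1 h. Labelled DUBs were enriched on NeutrAvidin, digested with LysC and trypsin, and analysed by diaPASEF LC-MS/MS. Values are average log2 fragment/vehicle ratios from an unpaired t-test on global-median-normalised Spectronaut label-free quantities, using proteins with ≥2 unique peptides.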

[2] = biological target: ATXN3 (UniProt P54252)
Sequence of ATXN3 (P54252 whole entry): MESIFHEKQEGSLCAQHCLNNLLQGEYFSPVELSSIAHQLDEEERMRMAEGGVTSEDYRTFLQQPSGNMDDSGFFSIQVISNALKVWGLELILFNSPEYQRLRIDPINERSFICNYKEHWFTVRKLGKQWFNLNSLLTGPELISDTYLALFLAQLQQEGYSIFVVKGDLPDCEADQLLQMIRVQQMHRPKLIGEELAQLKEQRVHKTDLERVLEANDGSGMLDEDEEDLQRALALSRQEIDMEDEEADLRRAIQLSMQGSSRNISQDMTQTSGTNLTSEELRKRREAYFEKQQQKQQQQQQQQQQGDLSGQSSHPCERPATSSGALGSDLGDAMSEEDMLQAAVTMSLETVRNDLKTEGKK
Summary of the method: as §1

[3] = biological target: T2, BAP1 (UniProt Q92560)
T2 sequence (whole entry): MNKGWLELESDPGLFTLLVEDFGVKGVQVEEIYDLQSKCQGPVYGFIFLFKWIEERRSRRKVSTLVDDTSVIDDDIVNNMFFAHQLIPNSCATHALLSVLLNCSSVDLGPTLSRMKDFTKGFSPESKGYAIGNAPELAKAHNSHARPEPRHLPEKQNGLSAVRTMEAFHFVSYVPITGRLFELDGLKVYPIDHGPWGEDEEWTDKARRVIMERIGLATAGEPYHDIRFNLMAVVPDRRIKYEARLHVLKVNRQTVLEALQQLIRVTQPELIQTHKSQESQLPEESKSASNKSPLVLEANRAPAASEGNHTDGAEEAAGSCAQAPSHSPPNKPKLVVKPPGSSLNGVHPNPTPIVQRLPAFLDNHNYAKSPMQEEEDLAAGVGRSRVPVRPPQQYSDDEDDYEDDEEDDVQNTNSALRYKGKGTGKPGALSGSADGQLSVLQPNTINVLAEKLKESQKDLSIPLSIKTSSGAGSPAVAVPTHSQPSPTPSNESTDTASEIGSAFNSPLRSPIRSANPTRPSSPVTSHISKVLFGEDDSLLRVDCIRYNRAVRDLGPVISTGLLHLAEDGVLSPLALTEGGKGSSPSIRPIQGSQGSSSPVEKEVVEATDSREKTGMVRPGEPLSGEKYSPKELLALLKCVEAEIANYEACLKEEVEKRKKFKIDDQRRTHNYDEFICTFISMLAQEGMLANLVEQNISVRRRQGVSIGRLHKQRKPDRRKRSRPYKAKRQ
Summary of the method: as §1

[4] = biological target: EIF3F (UniProt O00303)
Sequence of EIF3F (O00303 whole entry): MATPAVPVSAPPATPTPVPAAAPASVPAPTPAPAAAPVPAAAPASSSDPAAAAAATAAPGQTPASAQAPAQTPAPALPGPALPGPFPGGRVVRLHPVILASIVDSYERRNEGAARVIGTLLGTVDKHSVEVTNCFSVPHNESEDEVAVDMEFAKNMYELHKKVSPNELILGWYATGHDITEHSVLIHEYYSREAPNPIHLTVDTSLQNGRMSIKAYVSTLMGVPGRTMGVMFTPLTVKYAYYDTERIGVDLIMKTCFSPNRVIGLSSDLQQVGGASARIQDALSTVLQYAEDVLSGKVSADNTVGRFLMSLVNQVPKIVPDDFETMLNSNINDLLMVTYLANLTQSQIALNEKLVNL
Summary of the method: as §1

[5] = biological target: EIF3H (UniProt O15372)
Sequence of EIF3H (O15372 whole entry): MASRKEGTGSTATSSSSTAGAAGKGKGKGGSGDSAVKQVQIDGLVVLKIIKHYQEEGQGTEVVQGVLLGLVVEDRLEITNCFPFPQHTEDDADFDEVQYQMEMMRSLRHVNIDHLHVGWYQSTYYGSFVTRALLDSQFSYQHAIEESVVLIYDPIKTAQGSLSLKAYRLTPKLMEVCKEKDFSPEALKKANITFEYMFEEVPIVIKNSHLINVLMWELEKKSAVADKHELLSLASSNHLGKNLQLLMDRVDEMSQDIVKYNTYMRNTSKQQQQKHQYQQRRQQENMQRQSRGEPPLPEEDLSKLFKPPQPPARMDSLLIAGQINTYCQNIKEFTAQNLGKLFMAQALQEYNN
Summary of the method: as §1

[6] = biological target: T3, FAM105A (UniProt Q9NUU6)
T3 sequence (whole entry): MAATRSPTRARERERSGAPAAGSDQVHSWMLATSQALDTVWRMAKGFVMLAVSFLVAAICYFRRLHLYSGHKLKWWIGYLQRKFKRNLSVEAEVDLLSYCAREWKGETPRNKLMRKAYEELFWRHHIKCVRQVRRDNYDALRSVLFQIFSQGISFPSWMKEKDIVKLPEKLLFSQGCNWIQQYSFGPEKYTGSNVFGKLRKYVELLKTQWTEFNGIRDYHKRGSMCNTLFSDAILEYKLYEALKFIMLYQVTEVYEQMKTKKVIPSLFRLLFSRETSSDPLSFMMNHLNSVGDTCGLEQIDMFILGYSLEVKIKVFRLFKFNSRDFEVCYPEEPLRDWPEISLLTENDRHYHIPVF
Summary of the method: as §1

[7] = biological target: OTUB1 (UniProt Q96FW1)
Sequence of OTUB1 (Q96FW1 whole entry): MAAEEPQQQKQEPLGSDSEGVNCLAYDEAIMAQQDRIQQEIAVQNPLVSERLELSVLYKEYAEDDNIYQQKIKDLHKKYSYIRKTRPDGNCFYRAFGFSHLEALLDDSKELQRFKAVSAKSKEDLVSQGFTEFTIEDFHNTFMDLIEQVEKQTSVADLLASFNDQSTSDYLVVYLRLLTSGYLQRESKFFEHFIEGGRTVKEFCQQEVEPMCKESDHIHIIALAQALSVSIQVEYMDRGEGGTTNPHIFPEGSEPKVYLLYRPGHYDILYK
Summary of the method: as §1

[8] = biological target: T4, OTUD4 (UniProt Q01804)
T4 sequence (whole entry): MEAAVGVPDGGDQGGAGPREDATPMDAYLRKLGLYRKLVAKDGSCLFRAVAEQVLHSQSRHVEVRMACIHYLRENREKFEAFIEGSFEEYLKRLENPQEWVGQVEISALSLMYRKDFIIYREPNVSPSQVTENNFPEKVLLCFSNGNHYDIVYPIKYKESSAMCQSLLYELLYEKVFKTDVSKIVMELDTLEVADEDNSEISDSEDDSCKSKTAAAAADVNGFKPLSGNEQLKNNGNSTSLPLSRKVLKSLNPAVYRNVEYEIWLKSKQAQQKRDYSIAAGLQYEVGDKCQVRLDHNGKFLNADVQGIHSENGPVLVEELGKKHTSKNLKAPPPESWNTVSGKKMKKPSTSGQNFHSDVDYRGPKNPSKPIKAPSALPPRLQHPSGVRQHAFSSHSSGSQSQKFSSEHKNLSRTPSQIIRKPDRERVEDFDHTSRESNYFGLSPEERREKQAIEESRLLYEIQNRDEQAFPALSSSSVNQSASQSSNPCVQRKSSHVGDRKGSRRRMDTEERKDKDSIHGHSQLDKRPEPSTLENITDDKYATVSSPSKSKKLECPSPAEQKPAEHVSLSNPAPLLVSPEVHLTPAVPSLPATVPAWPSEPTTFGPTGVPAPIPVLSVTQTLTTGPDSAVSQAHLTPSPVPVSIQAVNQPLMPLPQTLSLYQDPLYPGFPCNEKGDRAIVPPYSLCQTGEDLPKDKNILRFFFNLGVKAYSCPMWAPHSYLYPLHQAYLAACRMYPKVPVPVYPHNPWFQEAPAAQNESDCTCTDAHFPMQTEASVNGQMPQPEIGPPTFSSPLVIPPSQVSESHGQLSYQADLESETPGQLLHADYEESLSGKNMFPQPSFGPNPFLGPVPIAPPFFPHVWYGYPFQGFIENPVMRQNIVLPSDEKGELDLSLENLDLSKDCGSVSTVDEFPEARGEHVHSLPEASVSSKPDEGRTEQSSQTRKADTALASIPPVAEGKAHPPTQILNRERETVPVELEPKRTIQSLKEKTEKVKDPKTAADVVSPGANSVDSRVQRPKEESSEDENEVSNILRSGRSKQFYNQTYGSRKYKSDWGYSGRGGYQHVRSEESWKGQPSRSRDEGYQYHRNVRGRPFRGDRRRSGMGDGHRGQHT
Summary of the method: as §1

[9] = biological target: T5, OTUD5 (UniProt Q96G74)
T5 sequence (whole entry): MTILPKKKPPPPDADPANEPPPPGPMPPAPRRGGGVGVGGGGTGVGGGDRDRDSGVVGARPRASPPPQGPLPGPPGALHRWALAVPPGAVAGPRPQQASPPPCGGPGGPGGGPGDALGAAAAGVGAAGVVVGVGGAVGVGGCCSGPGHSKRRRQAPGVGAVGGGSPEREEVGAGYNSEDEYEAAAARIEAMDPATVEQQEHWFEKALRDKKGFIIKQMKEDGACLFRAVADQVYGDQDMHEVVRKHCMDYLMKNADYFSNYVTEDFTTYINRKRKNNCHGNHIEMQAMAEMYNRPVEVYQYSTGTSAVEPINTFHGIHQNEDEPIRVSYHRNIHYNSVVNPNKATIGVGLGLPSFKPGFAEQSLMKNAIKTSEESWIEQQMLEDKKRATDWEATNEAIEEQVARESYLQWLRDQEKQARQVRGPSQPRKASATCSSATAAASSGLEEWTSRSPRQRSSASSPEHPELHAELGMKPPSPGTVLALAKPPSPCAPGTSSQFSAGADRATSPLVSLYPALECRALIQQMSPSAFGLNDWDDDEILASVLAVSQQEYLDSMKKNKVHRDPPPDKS
Summary of the method: as §1

Measured: log2 ratio of Biotin-Ahx-Ub-VS probe labelling

N#Cc1ccccc1N1CCN(C(=O)CCl)CC1
active: [2] -1.16 | [3] -1.32
inactive: [1] -0.383 | [4] -0.123 | [5] -0.0881 | [6] 0.162 | [7] -0.449 | [8] -0.714 | [9] -0.872
